Screens as filed in PubChem BioAssay.
Calb FLC: C. albicans growth modulation with fluconazole. 300,000 tested, 0.57% active. C. albicans CaCi-2 (fluconazole-resistant clinical isolate) + fluconazole, Alamar Blue growth, 48 h. growth inhibition, % (test concentration not listed). AID 1979;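 active = growth inhibition above about 58% in most replicates, limit read from the data, passing the limit was not always enough; inconclusive = exactly half the replicates above a set limit; inactive = most replicates below a set limit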;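 note: all wells also contain fluconazole at 8 µg/ml as a sub-toxic cotreatment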
IDE cell activ: IDE (human) activation, cell-based | HEK cells, FAbeta-B cleavage, fluorescence polarization; 0% vehicle, 100% cell-free pure enzyme wells | activation, % at 5.96 µM | 340,000 tested, 0.073% active | AID 493087;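 active = activation above the mean of all tested compounds plus 3 SD, set per screening campaign, cut at about 17% in these data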
IDE inh: inhibitors of human insulin-degrading enzyme in cells | P14735 | HEK cells, FAbetaB cleavage, fluorescence polarization | inhibition, % at 5.59 µM | 320,000 tested, 0.41% active | AID 434962;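 active = percent inhibition above the average of all tested compounds plus 3 SD, set per screening campaign, cut at about 16% in these data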;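 note: IDE supplied by intact live HEK cells; FP after avidin binding of uncleaved biotin substrate so inhibition keeps polarization high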
Rpn11 block: Rpn11 (human) deubiquitinase inhibition | inhibition, % at 20 µM | AID 588493 | O00487 | human 26S proteasome, Ub4-pepOG fluorescence polarization; 20S core pre-blocked with epoxomicin | 360,000 tested, 0.59% active;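 active = inhibition at 20 µM, scaled to each plate's controls, above about 33%, limit read from the data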
TPT1 inh: blocks Candida albicans tRNA 2'-phosphotransferase; recombinant caTPT1, FP RNA substrate dephosphorylation; AID 1962; 300,000 tested, 0.81% active; inhibition, % at 5 µM;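 active = inhibition above the mean of all tested compounds plus 3 SD, set per screening campaign, cut at about 24% in these data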
Rin1 Abl inh: inhibitors of human Rin1-Abl protein interaction | P00519+Q13671 | TR-FRET Rin1/Abl binding, biochemical | inhibition, % at 7.35 µM | 360,000 tested, 0.4% active | AID 588664; in the data active = inhibition above about 5%, passing the limit was not always enough
Target sequence (P00519 whole entry, looked up): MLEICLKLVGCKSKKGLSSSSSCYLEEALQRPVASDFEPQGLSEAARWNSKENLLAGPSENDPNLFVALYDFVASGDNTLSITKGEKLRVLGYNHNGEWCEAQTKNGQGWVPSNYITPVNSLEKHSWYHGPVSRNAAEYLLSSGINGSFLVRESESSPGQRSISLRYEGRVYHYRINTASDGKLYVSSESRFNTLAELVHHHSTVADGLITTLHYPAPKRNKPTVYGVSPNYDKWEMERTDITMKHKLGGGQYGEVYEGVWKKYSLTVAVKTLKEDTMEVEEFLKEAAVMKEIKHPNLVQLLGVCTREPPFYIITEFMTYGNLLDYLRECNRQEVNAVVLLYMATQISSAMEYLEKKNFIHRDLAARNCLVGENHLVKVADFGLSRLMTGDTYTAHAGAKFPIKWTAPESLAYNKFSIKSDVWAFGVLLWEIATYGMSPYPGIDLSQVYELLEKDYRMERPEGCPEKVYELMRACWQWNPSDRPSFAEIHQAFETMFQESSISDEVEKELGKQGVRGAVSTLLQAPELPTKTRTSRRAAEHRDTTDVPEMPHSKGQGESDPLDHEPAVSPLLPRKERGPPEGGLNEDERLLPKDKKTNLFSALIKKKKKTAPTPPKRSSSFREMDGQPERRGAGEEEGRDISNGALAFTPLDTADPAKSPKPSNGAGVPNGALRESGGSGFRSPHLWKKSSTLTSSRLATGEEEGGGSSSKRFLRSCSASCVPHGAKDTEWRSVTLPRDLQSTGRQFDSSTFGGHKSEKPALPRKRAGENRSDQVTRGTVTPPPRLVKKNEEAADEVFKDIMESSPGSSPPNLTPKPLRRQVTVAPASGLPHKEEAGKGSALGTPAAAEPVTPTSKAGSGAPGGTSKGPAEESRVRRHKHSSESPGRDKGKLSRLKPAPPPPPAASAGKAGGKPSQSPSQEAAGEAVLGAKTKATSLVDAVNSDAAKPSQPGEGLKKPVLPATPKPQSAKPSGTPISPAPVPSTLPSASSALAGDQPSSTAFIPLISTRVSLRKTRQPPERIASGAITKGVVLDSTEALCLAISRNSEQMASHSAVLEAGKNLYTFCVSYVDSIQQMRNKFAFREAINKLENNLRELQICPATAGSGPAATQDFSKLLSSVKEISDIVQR
Target sequence (Q13671 whole entry, looked up): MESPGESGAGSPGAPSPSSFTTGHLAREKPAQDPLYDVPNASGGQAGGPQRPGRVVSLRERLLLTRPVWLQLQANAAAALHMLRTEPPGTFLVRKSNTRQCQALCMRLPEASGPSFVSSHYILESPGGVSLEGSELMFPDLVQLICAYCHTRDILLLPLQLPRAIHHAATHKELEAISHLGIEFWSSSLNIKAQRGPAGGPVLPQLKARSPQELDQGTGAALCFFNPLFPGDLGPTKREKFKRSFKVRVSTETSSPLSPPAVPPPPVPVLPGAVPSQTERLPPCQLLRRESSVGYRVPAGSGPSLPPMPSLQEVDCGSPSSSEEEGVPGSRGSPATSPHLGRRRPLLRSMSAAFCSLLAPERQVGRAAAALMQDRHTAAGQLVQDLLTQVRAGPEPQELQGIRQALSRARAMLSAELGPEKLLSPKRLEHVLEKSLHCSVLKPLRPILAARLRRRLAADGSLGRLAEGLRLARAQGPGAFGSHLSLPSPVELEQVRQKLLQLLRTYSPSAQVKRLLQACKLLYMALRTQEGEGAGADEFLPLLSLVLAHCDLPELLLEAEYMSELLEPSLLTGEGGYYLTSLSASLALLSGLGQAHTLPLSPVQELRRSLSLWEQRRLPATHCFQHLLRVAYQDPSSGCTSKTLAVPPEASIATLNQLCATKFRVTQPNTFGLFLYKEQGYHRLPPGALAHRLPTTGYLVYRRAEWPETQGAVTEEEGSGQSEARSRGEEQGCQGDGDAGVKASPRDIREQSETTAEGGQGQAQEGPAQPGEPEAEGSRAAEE
Rpn11 confirm: Rpn11 inhibition confirmation, single concentration; shares compounds with Rpn11 block; purified human 26S proteasome, Ub4-pepOG fluorescence polarization; proteasome pretreated with epoxomicin; inhibition, % at 20 µM; 1,900 tested, 29% active; AID 602318
MMP-2 counter: counter-screen for RPN11 inhibitors: inhibition of human MMP-2. shares compounds with Rpn11 block. inhibition, % at 20 µM. AID 602330. recombinant MMP-2, FRET peptide cleavage fluorescence. 1,900 tested, 4% active;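 note: human MMP-2 activated beforehand with APMA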
Thrombin FP: blocks bovine thrombin, flagging nonselective RPN11 hits. inhibition, % at 20 µM. shares compounds with Rpn11 block. 1,900 tested, 13% active. bovine thrombin cleavage of Ub4-pepOG, fluorescence polarization. AID 602333;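 active = mean inhibition at least 40% at 20 µM, or signal 3 deviations below plate average, so some actives read negative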
Numbers stand for hits; – = inactive; ? = inconclusive; · = no result shown; + = active, no number. In the library only some 2.3% were active in any assay of this set; here they are far more common. Cut-off read from the data, not from the text of the source, unless noted: active = inhibition above about 40%; inactive = the rest.

SMILES	Calb FLC	IDE cell activ	IDE inh	Rpn11 block	TPT1 inh	Rin1 Abl inh	Rpn11 confirm	MMP-2 counter	Thrombin FP
Cc1ccc(C(C)C)c(OCc2nn(CC(=O)c3ccc(Cl)cc3)c3[n+]2CCCCC3)c1	–	–	–	38.6	–	–	–	–	–
O=C(N/N=C/c1ccc(-c2ccc(S(=O)(=O)Nc3ncccn3)cc2)o1)c1cc2ccccc2cc1O	–	–	–	50	–	–	51	–	–
COc1ccc(NCC(=O)Nc2ccc(Br)cc2F)c(OC)c1	–	–	–	40	–	–	–	–	–
CC1(C)CC(=O)C=C(NCCN2CCN(C(=S)Nc3ccccc3)CC2)C1	–	–	–	–	–	–	·	·	·
COc1ccccc1C(CNC(=O)CNC(=O)c1ccccc1Cl)N1CCCC1 (stereo not drawn)	·	–	–	–	·	–	·	·	·
Nc1ccc(-c2ccc(C(=O)O)s2)cn1	–	–	–	–	–	–	·	·	·
CC(NC(=O)C(=O)c1cn(CC(=O)N2CCCC2)c2ccccc12)c1ccccc1 (stereo not drawn)	·	·	·	–	·	–	·	·	·
COc1cc(CC(=O)OCC(=O)NCc2cccs2)cc(OC)c1OC	·	–	–	–	·	–	·	·	·
Cc1cc(O)c(C(C)C)cc1NC(=S)Nc1cc(C(C)C)c(O)cc1C	·	–	·	–	·	–	·	·	·
CCOc1cccc2sc(NC(=O)c3ccc(Br)s3)nc12	–	–	–	54	–	–	–	–	–
COc1cccc(N2CC(C(=O)Nc3ccc(F)cc3)CC2=O)c1 (stereo not drawn)	–	–	–	–	–	–	·	·	·
Cc1c(CCC(=O)O)c(=O)oc2cc3occ(-c4ccc(Br)cc4)c3cc12	–	–	–	–	–	–	·	·	·
O=C(N/N=C\c1c(O)ccc2ccccc12)c1ccc(O)cc1	–	–	–	–	–	–	·	·	·
Cc1ccc2nc(NC(=O)c3ccc(-c4nc5ccccc5s4)s3)sc2c1	·	–	–	152	–	–	–	–	–
COc1ccc(N(CC(=O)Nc2ccc(C(N)=O)cc2)S(=O)(=O)c2ccc(C)c([N+](=O)[O-])c2)cc1	–	–	–	–	–	–	·	·	·
CCCOc1ccc(/C=N/NC(=O)c2ccc3c(c2)OCO3)c(OCCC)c1	–	–	–	–	–	–	·	·	·
Cc1ccc(Cl)cc1N1CCN(S(=O)(=O)c2cn(C)cn2)CC1	–	–	–	–	–	–	·	·	·
O=[N+]([O-])c1ccc(/C=N/Nc2nc(N3CCCC3)nc(N3CCCC3)n2)o1	?	–	–	–	–	–	·	·	·
CC(=O)Oc1ccc(-c2ccc(C(=O)NCCc3ccc(S(N)(=O)=O)cc3)cc2)cc1	–	–	–	48.5	–	–	–	–	–
N#Cc1c(C(F)(F)F)cc(-c2ccco2)nc1SCc1ccncc1	–	–	–	54	–	–	–	–	–
Cc1ccc(Cc2c(-c3ccco3)nc3c4ccccc4ccn23)cc1	·	·	·	44	·	–	–	40	–
COc1ccccc1NC(=O)COC(=O)c1[nH]c(=O)[nH]c(=O)c1N	·	–	–	–	·	–	·	·	·
Cc1ccc(O)c(N=NC2=C(O)CC(C)(C)CC2=O)c1	85.4	–	–	47.1	–	–	–	–	–
O=C1Nc2ccccc2O/C1=C\c1ccccc1Br	–	–	–	–	–	–	·	·	·
C=CCn1nc([N+](=O)[O-])nc1Sc1cccc2cccnc12	–	–	–	67	–	–	–	–	–
SMILES	Calb FLC	IDE cell activ	IDE inh	Rpn11 block	TPT1 inh	Rin1 Abl inh	Rpn11 confirm	MMP-2 counter	Thrombin FP
Cc1cc(C)c2nc(/N=C(\N)NC(=O)Nc3ccccc3)nc(C)c2c1	–	–	–	46.8	–	–	–	–	–
Oc1ccc(C=NCCc2ccccc2)cc1	–	–	–	–	–	–	·	·	·
Cc1ccc2c(c1)c1c3n2CCN(C(=O)CN2CCN(C)CC2)C3CCC1 (stereo not drawn)	–	–	–	–	–	–	·	·	·
CSc1nc(-c2ccco2)cc(C(F)(F)F)c1C#N	–	–	–	134	–	–	–	–	–
COc1ccc(C(=O)Nc2c(N)nc(SCC(=O)c3ccccc3)[nH]c2=O)cc1	–	–	–	–	–	–	·	·	·
NC(=O)c1ncn([C@@H]2O[C@H](CNCc3ccc(OCC(=O)Nc4ccccn4)cc3)[C@@H](O)[C@H]2O)n1	·	–	·	–	·	–	·	·	·
CCN(CC)C(=O)CSc1nc2c(sc(=S)n2-c2ccccc2OC)c(=O)n1-c1ccccc1	–	–	–	41	–	–	–	–	–
CCOc1cc2c(cc1O)CCC1C2CCC2(C)C(O)CCC12 (stereo not drawn)	·	–	·	–	·	–	·	·	·
O=c1[nH]c(CSc2ncnc3sccc23)nc2cc(C(F)(F)F)ccc12	–	–	–	49.3	–	–	46.2	–	–
O=C(N/N=C/c1ccc(-c2ccc([N+](=O)[O-])cc2)o1)c1cccnc1	–	·	–	85	–	–	49	–	–
CC(=O)NS(=O)(=O)c1ccc(NC(=O)c2cccc3ccccc23)cc1	–	–	–	–	–	–	·	·	·
Cc1sc2nc(SCC(=O)c3cc(C)n(CC4CCCO4)c3C)n(C(C)C)c(=O)c2c1C (stereo not drawn)	–	–	–	123	–	–	–	–	–
O=C(CSc1nc2nc(-c3cccs3)cc(C(F)(F)F)c2c(=O)[nH]1)Nc1ccc(F)c(F)c1	–	–	–	40	–	–	57	–	–
O=C1/C(=C\c2ccco2)SC(=S)N1c1ccc(O)cc1	–	–	–	–	–	–	·	·	·
O=C1c2ccccc2-c2onc3c(N4CCN(CCO)CC4)cc(N4CCN(C(=O)c5ccco5)CC4)c1c23	–	–	–	49	–	–	+	–	+
Cc1cc(C)n2nc(N)c(N=Nc3ccc4c(c3)OCO4)c2n1	–	–	–	44	–	–	–	–	–
NC(=O)CC(NC(=O)c1ccc(Br)cc1)c1ccc(NC2CCCCCC2)c([N+](=O)[O-])c1 (stereo not drawn)	–	–	–	43.0	–	–	40.1	–	–
COc1ccc(NC(=O)C2(C)Cc3c(-c4ccc(C(N)=O)cc4)ccnc3O2)cn1 (stereo not drawn)	·	·	·	–	·	–	·	·	·
CCN(CC(=O)NCc1ccc(Cl)cc1)CC(=O)NC1(C#N)CCCC1	–	–	–	–	–	–	·	·	·
CCOc1ccc(CC(=O)Nc2ccc(S(=O)(=O)N3CCCC3)cc2)cc1	–	–	–	–	–	–	·	·	·
CC(C)CC1C(=O)N(Cc2cn(Cc3ccco3)nn2)CCS(=O)(=O)N1Cc1ccc(-c2ccc(F)cc2)cc1 (stereo not drawn)	·	·	·	–	·	–	·	·	·
Cc1ccccc1CC(=O)Nc1ccc(C(=O)N2CCCC2)cc1	·	–	–	39	–	–	–	–	–
CN(CC(=O)Nc1nccs1)S(=O)(=O)c1ccc(F)cc1	–	–	–	49	–	–	–	–	–
CC(C)CN(C(=O)c1ccc(-n2cncn2)c([N+](=O)[O-])c1)C1CCS(=O)(=O)C1 (stereo not drawn)	–	–	–	–	–	–	·	·	·
CCOc1ccc2nc(SCC(=O)c3ccc(Cl)s3)sc2c1	–	–	–	56.5	–	–	–	–	–
COc1ccc(CCN2CC(C(=O)NCCc3ccccc3C(F)(F)F)CCC2=O)cc1 (stereo not drawn)	–	–	–	–	–	–	·	·	·
COc1ccc(Cl)cc1NC(=O)C1CCN(C(=O)Nc2ccccc2)CC1	·	–	–	–	·	–	·	·	·
